From PubChem BioAssay
Values without a mark were called inactive. The source made the active and inactive calls. Rule as the data show it, unless noted: active = inhibition above about 25%; inactive = the rest.

What was measured:
[1] = biological target: Nuclear receptor coactivator 3 (Homo sapiens) (UniProt Q9Y6Q9); test: NCOA3 GAL4-fusion reporter inhibition – cell-based, luminescence, quadruplicate, confirmation (AID 588792;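 active = mean inhibition over 43.08%, the solvent-only control mean plus 3 SD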;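 also: 0% = DMSO treated cells and 100% = gossypol at 36 µM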); conditions: HEK293 GAL4-SRC3 luciferase reporter, at 3.6 µM, stronger effect = higher value
[2] = tested on: transactivating tegument protein VP16 (Human herpesvirus 1), Gal4-VP16 luciferase reporter; test: repression of VP16-driven luciferase reporter – cell-based, luminescence, high throughput, counter-screen for SRC3 inhibitor project (AID 588794; in the data active = inhibition above about 30%); conditions: mammalian cells, at 3.6 µM, stronger effect = higher value
[3] = biological target: Nuclear receptor coactivator 1 (Homo sapiens) (UniProt Q15788); test: NCOA1 GAL4-fusion reporter inhibition – cell-based, luminescence, quadruplicate, confirmation (AID 588820;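 active = mean inhibition above 46.68%, the untreated control wells mean plus 3 SD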;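 also: 0% = DMSO wells and 100% = gossypol 36 µM treated wells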); conditions: HEK293 GAL4-SRC1 luciferase reporter, at 3.6 µM, stronger effect = higher value
[4] = repression of VP16-driven luciferase reporter – cell-based, luminescence, high throughput, counter-screen for SRC1 inhibitor project (AID 588824); conditions: cell-based VP16 transactivation luciferase luminescence; at 3.6 µM; stronger effect = higher value

Chain of Nuclear receptor coactivator 3 (Homo sapiens) (Q9Y6Q9 whole entry, looked up, the tested form may be a part): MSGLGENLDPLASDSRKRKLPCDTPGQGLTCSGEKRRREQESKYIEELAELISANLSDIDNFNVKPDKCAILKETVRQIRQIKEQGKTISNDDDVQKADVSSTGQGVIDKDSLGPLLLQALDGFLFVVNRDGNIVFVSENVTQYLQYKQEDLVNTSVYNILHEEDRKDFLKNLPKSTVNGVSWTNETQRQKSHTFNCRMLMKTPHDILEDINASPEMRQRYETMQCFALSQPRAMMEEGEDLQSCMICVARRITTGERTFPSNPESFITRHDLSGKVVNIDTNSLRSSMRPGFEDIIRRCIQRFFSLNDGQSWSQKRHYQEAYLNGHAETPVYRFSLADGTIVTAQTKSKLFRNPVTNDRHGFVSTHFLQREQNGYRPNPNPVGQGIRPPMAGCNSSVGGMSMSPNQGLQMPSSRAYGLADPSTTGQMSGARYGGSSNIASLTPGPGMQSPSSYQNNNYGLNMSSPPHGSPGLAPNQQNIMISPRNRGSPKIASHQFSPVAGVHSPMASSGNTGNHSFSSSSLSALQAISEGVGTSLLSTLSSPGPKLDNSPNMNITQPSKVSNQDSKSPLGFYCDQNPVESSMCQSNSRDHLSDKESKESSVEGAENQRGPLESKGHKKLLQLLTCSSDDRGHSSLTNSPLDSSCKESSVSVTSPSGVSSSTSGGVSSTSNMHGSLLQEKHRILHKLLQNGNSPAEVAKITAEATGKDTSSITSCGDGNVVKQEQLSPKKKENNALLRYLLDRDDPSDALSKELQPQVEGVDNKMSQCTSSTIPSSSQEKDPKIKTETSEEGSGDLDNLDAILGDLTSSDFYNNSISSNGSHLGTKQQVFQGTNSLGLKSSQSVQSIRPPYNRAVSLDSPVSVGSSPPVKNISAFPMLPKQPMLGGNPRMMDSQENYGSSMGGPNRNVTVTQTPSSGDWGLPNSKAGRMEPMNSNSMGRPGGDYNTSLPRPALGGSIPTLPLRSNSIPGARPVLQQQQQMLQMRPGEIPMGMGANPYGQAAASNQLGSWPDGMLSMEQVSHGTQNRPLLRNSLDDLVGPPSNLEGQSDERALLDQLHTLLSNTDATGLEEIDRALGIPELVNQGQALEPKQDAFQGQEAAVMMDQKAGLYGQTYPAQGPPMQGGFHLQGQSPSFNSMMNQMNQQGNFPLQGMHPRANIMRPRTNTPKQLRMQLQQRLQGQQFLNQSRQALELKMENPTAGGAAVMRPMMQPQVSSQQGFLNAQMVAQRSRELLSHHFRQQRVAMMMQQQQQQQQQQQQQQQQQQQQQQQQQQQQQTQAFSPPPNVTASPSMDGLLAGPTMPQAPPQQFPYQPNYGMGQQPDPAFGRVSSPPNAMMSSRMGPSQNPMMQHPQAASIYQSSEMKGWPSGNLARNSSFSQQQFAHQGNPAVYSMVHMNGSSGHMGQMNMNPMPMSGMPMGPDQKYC
Chain of Nuclear receptor coactivator 1 (Homo sapiens) (Q15788 whole entry, looked up, the tested form may be a part): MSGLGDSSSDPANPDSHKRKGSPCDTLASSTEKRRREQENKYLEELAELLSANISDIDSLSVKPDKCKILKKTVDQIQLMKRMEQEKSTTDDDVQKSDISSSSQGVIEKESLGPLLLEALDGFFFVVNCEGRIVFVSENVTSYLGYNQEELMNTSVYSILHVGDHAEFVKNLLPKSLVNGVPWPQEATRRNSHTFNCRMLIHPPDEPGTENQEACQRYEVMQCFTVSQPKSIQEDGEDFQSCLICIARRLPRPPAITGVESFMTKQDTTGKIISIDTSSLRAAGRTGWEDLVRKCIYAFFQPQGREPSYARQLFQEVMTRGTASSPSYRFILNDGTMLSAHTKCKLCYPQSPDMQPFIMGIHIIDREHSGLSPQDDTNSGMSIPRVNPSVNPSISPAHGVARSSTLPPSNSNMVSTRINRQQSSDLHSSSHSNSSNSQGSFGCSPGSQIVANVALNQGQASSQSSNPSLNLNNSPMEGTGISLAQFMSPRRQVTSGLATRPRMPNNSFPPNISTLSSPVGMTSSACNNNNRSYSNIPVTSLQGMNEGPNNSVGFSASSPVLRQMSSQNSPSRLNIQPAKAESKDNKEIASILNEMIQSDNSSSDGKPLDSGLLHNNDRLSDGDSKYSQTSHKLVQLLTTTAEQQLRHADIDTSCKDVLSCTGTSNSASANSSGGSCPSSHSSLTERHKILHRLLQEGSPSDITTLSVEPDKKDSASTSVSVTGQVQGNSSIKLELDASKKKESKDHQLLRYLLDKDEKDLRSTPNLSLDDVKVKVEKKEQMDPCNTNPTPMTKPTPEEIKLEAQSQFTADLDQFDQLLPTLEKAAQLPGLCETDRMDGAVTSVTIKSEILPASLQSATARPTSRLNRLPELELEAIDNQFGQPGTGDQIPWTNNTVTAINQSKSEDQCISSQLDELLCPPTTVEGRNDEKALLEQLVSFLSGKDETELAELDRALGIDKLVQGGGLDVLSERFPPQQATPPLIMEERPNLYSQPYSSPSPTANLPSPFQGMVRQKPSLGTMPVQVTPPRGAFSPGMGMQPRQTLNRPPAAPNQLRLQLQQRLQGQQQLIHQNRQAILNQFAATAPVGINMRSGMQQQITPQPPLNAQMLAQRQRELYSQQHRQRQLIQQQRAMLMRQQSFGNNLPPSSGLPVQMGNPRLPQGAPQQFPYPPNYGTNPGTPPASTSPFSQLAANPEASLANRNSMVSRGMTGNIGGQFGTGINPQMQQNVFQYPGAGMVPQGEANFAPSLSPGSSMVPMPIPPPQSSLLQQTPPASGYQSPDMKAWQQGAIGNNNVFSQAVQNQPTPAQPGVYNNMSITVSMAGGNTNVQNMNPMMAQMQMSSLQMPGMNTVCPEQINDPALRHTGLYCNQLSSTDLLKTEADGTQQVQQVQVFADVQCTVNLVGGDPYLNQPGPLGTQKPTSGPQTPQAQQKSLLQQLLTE

## CN(C)C=Nc1c(C(=O)c2ccccc2)sc2nccc(N(C)C)c12
[1]
  inhibition: 20.3%
[2]
  inhibition: 16.3%
[3]
  inhibition: 30.8%
[4]
  inhibition: 16.9%

## OC1c2cc(Br)ccc2N=C2CCCN21 (stereo unspecified)
[1]
  inhibition: 44.3% (active)
[2]
  inhibition: 37.3% (active)
[3]
  inhibition: 37%
[4]
  inhibition: 30.1% (active)

## CC1CCN(c2nc3ccc(C(=O)O)cc3s2)CC1
[1]
  inhibition: 10.7%
[2]
  inhibition: -7.13%
[3]
  inhibition: -48.3%
[4]
  inhibition: -1.81%

## COc1ccc(-c2c[n+]3c(n2-c2ccccc2)SCC3)cc1
[1]
  inhibition: 17.9%
[2]
  inhibition: 14.3%
[3]
  inhibition: 11.1%
[4]
  inhibition: 21%

## COc1ccc(C)cc1N=Nc1ccc(O)c2ncccc12
[1]
  inhibition: 9.14%
[2]
  inhibition: -10.3%
[3]
  inhibition: -18.4%
[4]
  inhibition: 0.73%

## COC(=O)c1c(C)oc2ccc(N(C(=O)c3ccncc3)S(=O)(=O)c3ccc(C)cc3C)cc12
[1]
  inhibition: 1.85%
[2]
  inhibition: 36.2% (active)
[3]
  inhibition: -7%
[4]
  inhibition: 27.3% (active)

## Cc1nn(Cc2ccc(Cl)cc2)c(C)c1NC(=O)c1cc(-c2ccc3c(c2)OCO3)on1
[1]
  inhibition: 15.2%
[2]
  inhibition: 50.3% (active)
[3]
  inhibition: 29.5%
[4]
  inhibition: 54.1% (active)

## COc1ccc(N/N=C(\C#N)C(=N)SCc2ccccc2)cc1
[1]
  inhibition: 25.9%
[2]
  inhibition: 34.2% (active)
[3]
  inhibition: 35.7%
[4]
  inhibition: 29.5% (active)

## COc1ccc2c(c1OC)C(=O)N1c3ccccc3C(=O)N(c3ccccc3)C21 (stereo unspecified)
[1]
  inhibition: 17.1%
[2]
  inhibition: 8.85%
[3]
  inhibition: -5.64%
[4]
  inhibition: 2.1%

## COC(CN(C(=O)CCl)C(C(=O)NC1CCCCC1)c1ccccc1C)OC (stereo unspecified)
[1]
  inhibition: 53.3% (active)
[2]
  inhibition: 24.2%
[3]
  inhibition: 26.2%
[4]
  inhibition: 25.1%

## Cn1c(/C(C#N)=C/c2ccc(-c3ccc(S(N)(=O)=O)cc3)o2)nc2ccccc21
[1]
  inhibition: 27.9%
[2]
  inhibition: 27.3%
[3]
  inhibition: -4.53%
[4]
  inhibition: 28.9% (active)

## Nc1nc(=O)n(C2CC(O)C(CO)O2)cc1F (stereo unspecified)
[1]
  inhibition: 58.5% (active)
[2]
  inhibition: 37.5% (active)
[3]
  inhibition: 57.2% (active)
[4]
  inhibition: 40.9% (active)

## COc1ccc(-c2ncncc2-c2ccccc2)c(O)c1
[1]
  inhibition: 27%
[2]
  inhibition: 17.1%
[3]
  inhibition: 35%
[4]
  inhibition: 14.7%

## O=[N+]([O-])c1ccc(NC(c2ccccc2)c2ccc3cccnc3c2O)cc1 (stereo unspecified)
[1]
  inhibition: 65% (active)
[2]
  inhibition: 58.8% (active)
[3]
  inhibition: 65.4% (active)
[4]
  inhibition: 71.2% (active)

## CN1CC(=O)N2C(c3ccc(Cl)cc3)c3[nH]c4ccccc4c3C[C@H]2C1=O (stereo partly specified)
[1]
  inhibition: 41.6%
[2]
  inhibition: 29.5% (active)
[3]
  inhibition: 25%
[4]
  inhibition: 33.9% (active)

## O=C(C=P(c1ccccc1)(c1ccccc1)c1ccccc1)c1ccccc1-c1ccccc1C(=O)C=P(c1ccccc1)(c1ccccc1)c1ccccc1
[1]
  inhibition: 60.6% (active)
[2]
  inhibition: 83.9% (active)
[3]
  inhibition: 24.4%
[4]
  inhibition: 82.8% (active)

## Cc1ccc2occ(/C=N/NC(=O)c3ccncc3)c(=O)c2c1
[1]
  inhibition: 21.2%
[2]
  inhibition: 15.1%
[3]
  inhibition: 20.3%
[4]
  inhibition: 14.4%

## c1ccc(CNc2c3ccccc3nc3ccccc23)cc1
[1]
  inhibition: 11.8%
[2]
  inhibition: 43.6% (active)
[3]
  inhibition: 0.54%
[4]
  inhibition: 54.9% (active)

## Cc1c(-c2ccccc2)oc2c(C(=O)N3CCN(c4ccc([N+](=O)[O-])cc4)CC3)cccc2c1=O
[1]
  inhibition: 54.4% (active)
[2]
  inhibition: 32.5% (active)
[3]
  inhibition: 45.9%
[4]
  inhibition: 27.3% (active)

## COC(=O)c1cc(N/C(N)=N/c2nc(C)cc(C)n2)cc(C(=O)OC)c1
[1]
  inhibition: 27.3%
[2]
  inhibition: 55.4% (active)
[3]
  inhibition: 48.2% (active)
[4]
  inhibition: 52% (active)

## CC1CCc2c(sc(NC(=O)c3cccs3)c2C(=O)O)C1 (stereo unspecified)
[1]
  inhibition: 33.8%
[2]
  inhibition: 60.6% (active)
[3]
  inhibition: 11.8%
[4]
  inhibition: 54.1% (active)

## COc1ccc(C(=O)Cn2c(C(C)=O)nc3ccccc32)cc1
[1]
  inhibition: -0.47%
[2]
  inhibition: -3.82%
[3]
  inhibition: -13.6%
[4]
  inhibition: -8.2%

## Nc1ncnc(NCc2ccc(F)cc2)c1[N+](=O)[O-]
[1]
  inhibition: 62.7% (active)
[2]
  inhibition: 29.8% (active)
[3]
  inhibition: 52.7% (active)
[4]
  inhibition: 29.9% (active)

## Cc1ccc(S(=O)(=O)N(C)Cc2ccc(C(=O)N/N=C/c3ccc(OC(F)F)cc3OC(F)F)cc2)cc1
[1]
  inhibition: 10.9%
[2]
  inhibition: 18.8%
[3]
  inhibition: -28.9%
[4]
  inhibition: 20%
